Assay outcomes from PubChem BioAssay.
HIV RNase H inh-1: blocks HIV-1 RNase H cleavage of RNA/DNA duplex; P04585; RT-RNase H RNA/DNA duplex cleavage, fluorescence; inhibition, % at 10 µM; hit rate 1.9% among 65,000; in the data active = inhibition above about 50%
RmlCD inh mix: RmlC/RmlD inhibition, mixture screen | RmlC/RmlD coupled enzyme inhibition, 384-well mixture HTS | inhibition, % at 5.5 µM | hit rate 0.39% among 110,000 | AID 1532; in the data active = inhibition above about 30%, passing the limit was not always enough
HIV RNase H inh-2: confirmation of HIV-1 reverse transcriptase RNase H inhibitors | hit rate 39% among 1,000 | shares compounds with HIV RNase H inh-1 | inhibition, % at 10 µM | Recombinant RT RNase H, fluorescent RNA/DNA duplex cleavage; in the data active = inhibition above about 48%
A number is an active result; . = inactive; ? = inconclusive; / = no result shown. The sample as a whole holds a higher share of hits than the screen did.

SMILES	HIV RNase H inh-1	RmlCD inh mix	others
Cc1nnsc1C(=O)NC(C)C12CC3CC(CC(C3)C1)C2 (stereo not drawn)	/	.
Nc1c(C(=O)Nc2ccc(F)cc2)sc2nc(-c3ccco3)ccc12	88.5	.	HIV RNase H inh-2=.
O=C(COc1ccc(Cl)cc1)Nc1nnc(-c2ccc3c(c2)CCCC3)o1	87	.	HIV RNase H inh-2=67
N#Cc1c(N)nc2c(c1-c1cccnc1)CCCCC2	.	.
CC(=O)N=c1c(C#N)cc2c(=O)n3cccc(C)c3nc2n1CC(C)C	.	/
COC(=O)c1ccc2c(=O)n(CC3CCCO3)c(SCC(=O)Nc3ccccc3Cl)nc2c1 (stereo not drawn)	/	.
COCCNC(=O)c1c(N)sc2c1CCCC2	63	.	HIV RNase H inh-2=.
O=C(NCc1ccco1)c1nn2c(C(F)(F)F)cc(-c3cccs3)nc2c1Br	/	.
O=C(Nc1ccncc1)c1c(O)c2ccccc2n(Cc2ccccc2)c1=O	.	/
CCCCN(CC)S(=O)(=O)c1ccc(C(=O)Nc2nnc(-c3cccs3)o2)cc1	74	.	HIV RNase H inh-2=?
COc1ccc(-c2ccc(SCC(=O)N3CCOCC3)nn2)cc1OC	.	.
CC1(c2nnc(-c3ccc(F)cc3)o2)CC(c2ccccc2)=NO1 (stereo not drawn)	/	.
CCN(CC)C(=O)c1sc2nc(N3CCOCC3)c3c(c2c1N)CCCC3	/	.
CCCCn1c(-c2cccs2)nc2nc3ccccc3nc21	/	.
CC(C)Oc1ccc(CSc2nnc3n(C)c(=O)c4c5c(sc4n23)CCCC5)cc1	.	.
CNC(=O)C1CC(=O)N(CCCc2ccccc2)C(=Nc2ccccc2)S1 (stereo not drawn)	/	.
COC(=O)c1ccc(=O)c2nc3/c(=C/O)c(O)cc(=O)c3[nH]c12	/	.
c1ccc(-c2nn3c(-c4ccncc4)nnc3s2)nc1	64	/	HIV RNase H inh-2=.
CCOC(=O)c1c(NC(=O)c2ccc(N3C(=O)C4C5C=CC(C5)C4C3=O)cc2)sc2c1CCCC2 (stereo not drawn)	/	.
Nc1c(C(=O)N2CCCCC2)sc(=S)n1-c1ccccc1	97	.	HIV RNase H inh-2=77
O=C(NCCc1ccccc1)C1CCCN(S(=O)(=O)c2cccs2)C1 (stereo not drawn)	.	.
Cc1ccc(C(c2nnnn2Cc2ccccc2)N2CCN(Cc3ccccc3)CC2)cc1 (stereo not drawn)	/	.
Cc1ccc(-c2cc(C(F)(F)F)n3ncc(C(=O)NCc4ccco4)c3n2)cc1	63	.	HIV RNase H inh-2=.
COc1cc(-c2nn3c(COc4ccccc4)nnc3s2)cc(OC)c1OC	71.1	.	HIV RNase H inh-2=.
Cn1c(=O)c2c(nc(NCC3CCCO3)n2Cc2cccc(Br)c2)n(C)c1=O (stereo not drawn)	/	.
SMILES	HIV RNase H inh-1	RmlCD inh mix	others
CCc1ccccc1N1CSC2=C(C#N)C(c3ccccc3F)CC(=O)N2C1 (stereo not drawn)	89	.	HIV RNase H inh-2=59
O=C(NCc1cccnc1)C(=O)NCC1OCCN1S(=O)(=O)c1ccc(F)cc1 (stereo not drawn)	/	.
CC(C)OC(=O)CSc1nnc(-c2ccncc2)n1N	.	.
S=C(c1ccc(N2CCCC2)cc1)N1CCCCC1	.	.
C[C@@H]1NC(=O)[C@H](CCC(=O)O)NC(=O)c2cc([N+](=O)[O-])cc(F)c2NCCC[C@@H](C(N)=O)NC1=O	/	.
CN(C)c1ccc(-c2nn3c(C4CCCCC4)nnc3s2)cc1	.	.
CCCCCCN(C(=O)CCCCCN1C(=O)NC(c2ccc(-c3ccccc3)cc2)C(C(=O)OCc2ccccc2)=C1C)C(C(=O)NCCCC)c1ccc(O)c(C(=O)OC)c1 (stereo not drawn)	/	.
CCCCCOC(=O)C1=C(C)Nc2nnnn2C1c1ccccc1Cl (stereo not drawn)	/	.
O=C(c1cc(S(=O)(=O)N2CCCCC2)ccc1F)N1CCCCC1	.	.
CCOc1cc(C(=O)CSc2nnc(CNc3ccc(Cl)cc3)o2)ccc1NC(=O)CC	67	.	HIV RNase H inh-2=.
COc1ccc(-c2c3c([nH]c(=S)c2C#N)CCC3)cc1	80.6	.	HIV RNase H inh-2=.
O=c1[nH]c(=O)n(Cc2ccco2)c2c1C(C(F)(F)F)(C(F)(F)F)N=C(C1CCCCC1)N2	70	.	HIV RNase H inh-2=.
COc1ccc(Cl)cc1C(=O)Nc1nnn(C)n1	.	.
CC1Cc2ccccc2N1C(=O)CN1CCC(n2nnc3cc(C(F)(F)F)ccc32)CC1 (stereo not drawn)	/	.
N#Cc1c(-c2ccco2)c2c([nH]c1=S)CCCC2	82.0	.	HIV RNase H inh-2=.
